# Experimental data as given in the supplement of paper PMC11417369.
# Whole data set: some 25,000 sequences, median “ln(normalized median fluorescence intensity)” near 7.1, cut for the highest 2% near 10. For the sample, the highest values were picked, then their nearest neighbours and some sequences at random.
# Tested on: PfSIP2 AP2 domain 1 (GST-tagged)
# Assay: gcPBM binding intensity (ln(normalized median fluorescence intensity)); higher = stronger DNA binding
# Procedure, shortened: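 DNA-binding domains from P. falciparum, fused to GST and produced in E. coli, were put on an Agilent 4 × 180k double-stranded probe array for 1 h in 1× PBS holding 1% milk, 0.2 mg/ml BSA, 0.5% salmon testes DNA and 0.03% Triton X-100. Probes were primer-extended, 36 bp long and drawn from intergenic genomic regions, with negative controls included. After Alexa488 anti-GST antibody detection and a 488 nm scan, binding intensity was set as the highest Masliner-normalised natural-log median intensity across replicate spots of either probe orientation.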
row,Sequence,gcPBM binding intensity (ln)
1,ATTTATTTATACAAAGTGCAATATTTTGTTAAAGTC [GTGCAC_site9618],7.89
2,TTTAATTTTTATATAACACACATATTGTAATTATGT [CACACA_site4566],6.97
3,GATAAAATCACTGGTGCATGTAGATATATAATATTA [TGCATGCA_site589],10.5
4,ATTGTGGCAATATATTGTACATGTAATATAAATATA [XGTACX_site5415],7.06
5,TAATTAATTTACATTTTAATTTTATACAAAATTTAT [CACACA_negctrl_site830],6.7
6,GAATATGAATATTTGCGTACTTATATAACTGTTCTA [XGTACX_site883],6.83
7,ATGGCATAAATATATGCACACACAAAAAAAAAAAAA [CACACA_site7902],7.06
8,AAAAAAAAAACAAATACACACGCACCCAAAAAAAAA [CACACA_site8166],10.1
9,AAGGCAAGCACTTAAACATGCATATAATAATATCAT [TGCATGCA_site698],7.36
10,ATGTTATATATGTATTGTACGTATTTTGTATATTAT [XGTACX_site6607],7.4
11,ATAATATTTAGGTGTGCACACAAACATACATATATA [CACACA_site9120],8.81
12,TATAAAAATAAGCACACACACAAATATAGATTTATT [CACACA_site6558],6.98
13,GTATATAATATTAGTGCACACACAAAAATGTACTAA [CACACA_site8112],10.9
14,TAAAAGTATTCCTTTTGTACATATAATGAAAACAAT [XGTACX_site2069],6.8
15,AAAACATTGTTGAACTGTTTTATTTATAAATATAAG [XGTACX_negctrl_site393],7.02
16,CATATATAAATATAAATATATATATATATATATATG [XGTACX_negctrl_site493],7.56
17,AAAAAAAAAAAAAACACACAGAACAATATATAAATA [CACACA_site982],7.11
18,ATTCTATAGAAACACACACACATGCATGCACCTATA [CACACA_site107],11.7
19,ATAAAATAAAATAAATGTACACGAAAAAAAATATTT [XGTACX_site3747],7.25
20,TACATAAACTTTATAACACACACTTATATATATATA [CACACA_site1106],9.34
21,CTATGCATTTATAGTGCATGTAAAATATAAGATAAT [TGCATGCA_site71],10.3
22,TATACCTTAATATACACACATACATATATATATATA [CACACA_site1339],9.12
23,AAAAAAAAAAAAAAAAAAAAAAAAATATATAATTTA [CACACA_negctrl_site583],8.71
24,ATATAAAGTATGTTAGTGCACTTTTTTTTTTTTTTT [GTGCAC_site9419],11.2
25,ATTATTATTATATATGCATGTAAAATATTAAAGTAC [TGCATGCA_site914],7.59

row,Sequence,gcPBM binding intensity (ln)
1,CATATAAAAATGTGCACACACACACCCATATATATT [CACACA_site1526],9.06
2,AATTATTGTGAAGGGAAAACAAAAAAGTTTATAATT [CACACA_negctrl_site1337],6.87
3,TTTTTTGTTACAACAGTGCAAAAAAACCTTAATGTT,7.84
4,ATATAATATGGTATTACACACTGTTAAAAGTATGGC [CACACA_site5190],7.03
5,AATAATAATAAAAAGGTGCTGAAATATTTTTATTAT [GTGCAC_site9763],8.38
6,TTATAGCCTGTGAAGAGTACATTTTTATTTTTTATT [XGTACX_site4105],6.85
7,TATTTGATAAATTATACACACACAATATATATAAAA [CACACA_site8625],6.94
8,TATATATTATGACCACCACACACCTATACACATAAC [CACACA_site8773],7.3
9,TTAAAATGAAGAAGTGCACACATATATATATTTATA [CACACA_site8063],10.4
10,TTATATAATTTAATAGTGCAATTATATTAATTTTTC,7.73
11,TTTTTATTACATAATTAAAAAAAATAATAAAATAAA [XGTACX_negctrl_site249],6.8
12,ATTTTTTTTTTTTTTTTGGGGGGGTATACTTTTAAA [CACACA_negctrl_site1020],10.7
13,TATTAAATTTATCGGAGTACATTTAAATGTATATAC [XGTACX_site7975],7.13
14,ATATTATAGATATACACACACACATGCATGCACATA [CACACA_site6203],8.64
15,ATATATATATATGTATGTATATATATATGTTTGATT [XGTACX_negctrl_site62],9.56
16,TTTTTATTTTATAATATATTCCTTTTCCTTTCTTTC [CACACA_negctrl_site245],6.64
17,AAACAATTTGGGTGTACACATGATACGTTCGATGAG [CACACA_site5160],7.18
18,ATATGTTTTGTTTACGTGCACTGCTTTGTTTATATA [GTGCAC_site9622],9.56
19,TTTTCATATTATAGTGCACACAAAAATATATATATG [CACACA_site8929],10.8
20,ACATGTTCATAATTTTGTACATATTTTTATGAACAT [XGTACX_site3976],7.12
21,AATAATTCATCATATGCACACACAATACCAAAATGT [CACACA_site7945],8.05
22,ATATATTATATATATTTTAAGTAATTTGCAAAAAAT [GTGCAC_negctrl_site361],7.01
23,ATCTATCATATTTATGCACACAAAAATAATTAATTC [CACACA_site8837],7.35
24,TGAACATTATAGAAAAGTACTTAGTTTTTAAAAAGA [XGTACX_site6864],7
25,ATATGAAGTTATATAGTGCACATGTACAACCAAATC [GTGCAC_site9974],10.4

row,Sequence,gcPBM binding intensity (ln)
1,AAAATGTATATTGGCGCATGTAAACAAATACTATAC [TGCATGCA_site385],7.13
2,AATATTTATGGGTGCACACAAACATACATATATATA [CACACA_site3395],11.8
3,CTATAATATTAGTGCACACACAAAAATGTACTAAAC [CACACA_site6442],11.3
4,TTTTCATTTGTGACAGTGCAAAATGTTATATTAAAA [GTGCAC_site9647],8.57
5,GGACAAGAATAGTGCACATGCAATGTTATTTTTTAT [TGCATGCA_site450],10.9
6,TAGAATGTATGTAGTGCACACCTCTATAATATATTA [CACACA_site1873],10.7
7,AACACATACATATATGCACACATTTTATTCCATTAT [CACACA_site2834],8.05
8,TATGCAAGGAACCACACACACACACGGAAATGTATA [CACACA_site6490],6.94
9,TGTAAATTATAACGTGCACACATATTTAAAATGAAA [CACACA_site8915],10.6
10,AAATAAAAAAAGAAACGTACATATATTGGTTTCGTC [XGTACX_site3510],6.96
11,TATATATATAATGTTTGTACATATTAAATATATATG [XGTACX_site407],8.3
12,AGAAATAAGAAATATACACACATATATATATATATA [CACACA_site2808],9.79
13,TTATTTTATTTTTGTGCACACTGATAAATTGAAAAG [CACACA_site2949],10.2
14,CATAATATATATTGAGCATGCTACTATTGTTAGAAA [TGCATGCA_site740],6.93
15,AATATTTCTCATTTTGTGCACTGAAAAATGTAATAT,10.2
16,ACATATAAAATATATACACACATATAAATACATTAA [CACACA_site3867],7.06
17,ATTTTGATGATGTATGCACACATTGAAAATGAGAAA [CACACA_site2916],9.12
18,TTTTAATTTATTTATGCACACATATATAATTACACA [CACACA_site8126],7.52
19,CATACACATTTCATATGTACATAGATTGAAGGGAAG [XGTACX_site116],7.21
20,TCGTGAATGATTTAAGTACACACCGGTATTTATTCA [CACACA_site1564],6.74
21,AAAAAAAAAAAAAACACACACACACGCACATATACA [CACACA_site7288],7.66
22,ATATATATAGAAATATGTACGAAAAAAATATCACAT [XGTACX_site746],7.63
23,TTTATATAATTTTTTTGTACATATATATGAATACAT [XGTACX_site2316],7.11
24,ATTATATAATAATGCATGCACCTTATTTTCATTTCA [GTGCAC_site9922],10.7
25,TTTTTATAATAAAAAAATATAACTATATTAAGCCAC [CACACA_negctrl_site555],7.1

row,Sequence,gcPBM binding intensity (ln)
1,GCATTATTATATATTTGTACATATTTTTTTTTAAAA [XGTACX_site5436],7.3
2,ATATATATTAATATTTGTACATAAAATTATTTCAAT [XGTACX_site5364],7.14
3,TTTATATTTATGATGGGTACACAAAATTTTACCCAT [XGTACX_site1504],6.96
4,ATTTATATGCACCATTGTACGTTTTATAAAGTTTGG [XGTACX_site3755],10.7
5,TAATGATAAATACATACACACAAAAAATAATATATA [CACACA_site2576],6.85
6,TGTGTATAAGTCACTTGTACTAGTAGTAAAAAAAAA [XGTACX_site4341],6.85
7,AATTAATTAAATTAATGTACACATATATTTGTATTC [XGTACX_site2341],7.14
8,AACATTTTAAATTATACACACATTTTGAATATATAT [CACACA_site3470],7.2
9,ATATCATCTTCTCTATCATTTTTTTTTTTTTTTTTT [CACACA_negctrl_site1220],7.69
10,AAAAAAAAAAAGAACACACACAGTGCACATTCGGTG [CACACA_site788],10.3
11,AATATTTATGGGTGCACACAAACATACAGATATATA [CACACA_site5810],12.1
12,TTATTTTAATAACCTACACACATTTTGTATATTTTA [CACACA_site4000],6.81
13,AAATATAATAATATATGTACATATATATATATATAT [XGTACX_site6980],9.73
14,TATTAATTATAAGATGCATGTGCAAAAATATGTTCC [TGCATGCA_site51],7.6
15,ATATCCATAATAAAAACATGCAACAGAAAAAAAAAA [TGCATGCA_site497],7.14
16,CATATAAGACAAAAGGTGCAATTTTAATGCTTTTAT [GTGCAC_site9432],9.98
17,AAAAAAAAAAAGTGCACACATAAAAATATGATCTAA [CACACA_site572],11.5
18,TAAAAGAAATAAGGTGCACACATATACATATATATA [CACACA_site8037],11.8
19,AATCAAAGCCCACATACACACACATATATATATATA [CACACA_site7987],9.39
20,TTTTTTTTTTTTTTGGTGCGTTTATATATAAATATA,8.81
21,TTTTATCATCTTTTTACATTATGTATAAATATTTTC [CACACA_negctrl_site206],6.99
22,AAAAAAAAAACACACACATGCACATCATATTATATA [TGCATGCA_site133],7.03
